Most compounds without a hit are left out; they make up all but 1.9% or so of the library.
Jurkat tox 60K: cytotoxicity toward Jurkat cells; Jurkat E6.1 viability, ATP luminescence, 48 h; inhibition, % at 4 µM; 56,000 compounds, 1.2% hits; AID 463;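 active = inhibition above the mean inhibition of all tested compounds plus 3 SD, cut at about 28% in these data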
HER2 expr 66K: Her2 kinase expression inhibition; P04626; SKBR-3 HER2 protein level, AlphaScreen, 18-24 h; hits give low values; HER2 level % of control, % at 10 µM; 65,000 compounds, 0.69% hits;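 active = HER2 level under 5% of the carrier-only control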;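 also: 100% = DMSO carrier and 0% = 500 nM PU-H71 HSP90 inhibitor; lower value means stronger loss of Her2 protein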
SKBR3 24h inh: SK-BR-3 proliferation inhibitors; SK-BR-3 viability, CellTiter-Glo ATP luminescence, 24 h; hits give low values; 41,000 compounds, 0.47% hits; AID 847; viability, % at 10 µM;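 active = viability at or below the median of all test compounds minus 3 SD, in both replicates if run twice, cut at about 45% in these data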;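 also: 100% = median untreated cell wells and 0% = median positive control drug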
Numbers without * were called inactive.

`CCOc1ccccc1N1CCN(Cc2ccc(OC)c(OC)c2)CC1` gave Jurkat tox 60K 10.9 and HER2 expr 66K -19.9*.
CC(=O)OC1CSc2nc3ccccc3n2C1 (stereo unspecified) was read as Jurkat tox 60K -2.3, HER2 expr 66K 90.3 and SKBR3 24h inh 95.8.
`O=S(=O)(CCN1CCN(C(c2ccccc2)c2ccccc2)CC1)C(F)(F)F` gave Jurkat tox 60K -5.8, HER2 expr 66K -2.0* and SKBR3 24h inh 78.6.
`O=C(CCC1CCCCC1)Nc1ccccc1O` gave Jurkat tox 60K 25.0, HER2 expr 66K 119.4 and SKBR3 24h inh 112.2.
For Cc1ccc(S(=O)(=O)N2CCOCC2)cc1C(=O)OCC(=O)N1CCc2ccccc2C1 the results were Jurkat tox 60K 6.7 and HER2 expr 66K 102.0.
`COc1ccccc1S(=O)(=O)Cc1ccc(C(=O)N2CCN(c3ccccc3)CC2)o1` gave Jurkat tox 60K -3.5 and HER2 expr 66K 109.7.
CCn1c(SCC(=O)NCc2ccco2)nc2c1c(=O)n(C)c(=O)n2C was read as Jurkat tox 60K -1.2, HER2 expr 66K 107.3 and SKBR3 24h inh 42.0*.
`Cn1cc(CN2CCN(c3ccccc3)CC2)c2ccccc21` gave HER2 expr 66K 83.9.
COC(=O)c1ccc2c(=O)n(Cc3ccc4c(c3)OCO4)c(SCC(=O)N3CCCC3)nc2c1 was read as HER2 expr 66K 109.0.
O=C(COc1ccc2ccccc2c1CN1CCOCC1)N1CCc2ccccc21 was read as Jurkat tox 60K 13.0 and HER2 expr 66K 39.7.
CCC(CO)NC(=O)c1cccc(S(=O)(=O)N2c3ccccc3CC2C)c1 (stereo unspecified) was read as Jurkat tox 60K -1.5 and HER2 expr 66K 74.2.
`Cc1ccsc1C=Nc1ccc(O)cc1` gave Jurkat tox 60K 47.8* and HER2 expr 66K 76.8.
Screening Cc1ccccc1Cn1c(=O)n(CCCC(=O)NCc2ccco2)c(=O)c2ccccc21 returned Jurkat tox 60K 3.4, HER2 expr 66K 72.5 and SKBR3 24h inh 53.7.
For COCCn1c(SCC(=O)c2ccc(Cl)cc2)nnc1C(C)C the results were Jurkat tox 60K 2.3, HER2 expr 66K 96.4 and SKBR3 24h inh 91.9.
`Cn1c(=O)n(C/C=C/c2ccccc2)c(=O)c2c1nc1n2CCCN1c1ccc(F)cc1` gave Jurkat tox 60K 0.0, HER2 expr 66K 94.0 and SKBR3 24h inh 95.1.
O=C(C1CC1)N1CCC(c2nc(-c3ccc(S(=O)(=O)NCC4CCCO4)cc3)no2)CC1 (stereo unspecified) was read as Jurkat tox 60K 52.5*, HER2 expr 66K 97.1 and SKBR3 24h inh 84.9.
`Cc1nnc(NC(=O)c2ccc(S(=O)(=O)N(C)Cc3ccccc3)cc2)o1` gave Jurkat tox 60K 11.0, HER2 expr 66K 76.7 and SKBR3 24h inh 30.9*.
`Cc1cc(C)nc(NS(=O)(=O)c2ccc(Br)cc2)n1` gave Jurkat tox 60K -2.7, HER2 expr 66K 121.3 and SKBR3 24h inh 106.8.
For O=C(Nc1ccccc1NC(=O)NC1CCCCC1)NC1CCCCC1 the results were Jurkat tox 60K 1.7, HER2 expr 66K -15.3* and SKBR3 24h inh inconclusive.
`Cc1cc(NC(=O)c2cc(-c3ccccc3)on2)n(-c2ccccc2)n1` gave Jurkat tox 60K 2.5, HER2 expr 66K 85.8 and SKBR3 24h inh 91.4.
For Cc1cc(-c2ccccc2)c(C#N)c(N)n1 the results were HER2 expr 66K 102.1 and SKBR3 24h inh 111.8.
`O=C1NCC(O)=C1C=NCCCO` gave Jurkat tox 60K -2.9, HER2 expr 66K 92.4 and SKBR3 24h inh 31.2*.
COc1cccc(C(=O)NCC(=O)n2nc(C)cc2C)c1 was read as HER2 expr 66K 110.8 and SKBR3 24h inh 89.9.
O=C(Nc1ncnc2c1ncn2C1OC(COC(=O)c2ccccc2)C(F)C1O)c1ccccc1 (stereo unspecified) was read as Jurkat tox 60K 3.8 and HER2 expr 66K 126.0.
COCCn1c(Cc2ccccc2)nnc1SCC(=O)N(C)C was read as Jurkat tox 60K 2.0, HER2 expr 66K -18.9* and SKBR3 24h inh 131.1.
For Cc1cc(Cl)ccc1NC(=O)CSc1nnc(-c2ccncc2)n1Cc1ccco1 the results were HER2 expr 66K 102.1 and SKBR3 24h inh 39.2*.
Screening CCN(CC)c1ccc(NC(=O)c2ccccc2F)cc1 returned Jurkat tox 60K 57.1*, HER2 expr 66K 75.8 and SKBR3 24h inh 87.8.
For Cc1ccc(S(=O)(=O)Cc2ccc(C(=O)N3CCN(c4cc(C)ccc4C)CC3)o2)cc1 the results were Jurkat tox 60K -7.4 and HER2 expr 66K 67.5.
CCOc1ccccc1COC(=O)c1cccc(-n2cnnn2)c1 was read as Jurkat tox 60K 11.1 and HER2 expr 66K 109.4.
For CCSC1=C(C#N)C(c2ccc(C)s2)CC(=O)N1 (stereo unspecified) the results were Jurkat tox 60K -0.3, HER2 expr 66K 118.4 and SKBR3 24h inh 112.0.
`Cc1cc(NC(=O)Cn2cc(C(F)(F)F)cc(Cl)c2=O)no1` gave Jurkat tox 60K -8.2 and HER2 expr 66K 113.7.
COCc1nnc(NC(=O)c2ccc(S(=O)(=O)N3CCCCCC3)cc2)o1 was read as Jurkat tox 60K -2.5, HER2 expr 66K 69.7 and SKBR3 24h inh 46.9.
For O=S(=O)(c1ccc(Oc2ccc(S(=O)(=O)N3CCOCC3)cc2)cc1)N1CCOCC1 the results were Jurkat tox 60K 6.5, HER2 expr 66K 62.8 and SKBR3 24h inh 111.8.
`COC(=O)c1ccc(-c2nc(O)c3cnccn23)cc1` gave Jurkat tox 60K -1.6 and HER2 expr 66K 103.7.
CCCCCCn1ccc(=N)cc1 was read as Jurkat tox 60K 40.9*, HER2 expr 66K 82.2 and SKBR3 24h inh 87.7.
CCc1ccc(NS(=O)(=O)c2cc(OC)ccc2OC)cc1 was read as Jurkat tox 60K 28.8*, HER2 expr 66K 78.9 and SKBR3 24h inh 90.5.
`CCN(CC)S(=O)(=O)c1ccc(C(=O)Nc2nnc(C(C)C)s2)cc1` gave Jurkat tox 60K -14.6 and HER2 expr 66K 91.4.
`Cc1ccc(C)c(S(=O)(=O)c2c(N)n(/N=C/c3ccco3)c3nc4ccccc4nc23)c1` gave Jurkat tox 60K -4.4, HER2 expr 66K 82.4 and SKBR3 24h inh 95.2.
`CCn1c(SCC(=O)Nc2cccc(C)n2)nnc1-c1ccco1` gave Jurkat tox 60K -6.0 and HER2 expr 66K 83.0.
O=C(Nc1ccc2c(c1)OCCO2)c1ccc2nccnc2c1 was read as Jurkat tox 60K 3.3, HER2 expr 66K 125.2 and SKBR3 24h inh 98.4.
For COc1ccccc1NC(=O)N(Cc1ccco1)Cc1cc2ccc(C)c(C)c2[nH]c1=O the results were Jurkat tox 60K 79.5*, HER2 expr 66K 88.0 and SKBR3 24h inh 76.5.
`COc1cccc(C(=O)/C=C/Nc2cc(C)ccc2O)c1` gave Jurkat tox 60K 64.2*, HER2 expr 66K 92.9 and SKBR3 24h inh 102.0.
Screening Cn1nnnc1SCC(=O)Nc1c(Cl)cccc1Cl returned Jurkat tox 60K -0.5 and HER2 expr 66K -20.5*.
Screening CSc1nc(C)cc(OCCNS(=O)(=O)c2cc(C)ccc2C)n1 returned HER2 expr 66K 108.3 and SKBR3 24h inh 82.3.
Screening CCN(CC)S(=O)(=O)c1ccc(C(=O)Nc2ccc3c(c2)OCCO3)cc1 returned Jurkat tox 60K -3.7 and HER2 expr 66K 79.7.

Assay outcomes as filed in PubChem.
